Each structure is given as a SMILES string. Out of some 370,000 compounds screened, about 5,400 (1.5%) were called active. Many of the other results were omitted from the sample, so actives are more common in it than they were. Values without a mark were called inactive.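 The calls were made as follows: active = activation above the mean of all tested compounds plus 3 SD (cut at about 5.5% in these data); inactive = the rest.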

This test concerns DAF-12 nuclear receptor (Haemonchus contortus). Put plainly: H. contortus DAF-12 nuclear receptor activators, primary screen, cell-based, luminescence, HEK293, lit1-tk-luc reporter (AID 652067).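 Also: 100% = response to 3 µM Δ7-dafachronic acid high control.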 To be noted: HEK293 hcDAF-12 lit1-tk-luc reporter, at 6.8 µM, stronger effect = higher value, 0% DMSO, 100% Δ7-dafachronic acid.
With `CN(C)[C@H]1CCN(c2cccc3c2S(=O)(=O)N2CC[C@H](C2)O3)C1`, the activation is 1.72%.
To `N=c1c2c3c(sc2nc2n1CCCCC2)CCCC3` belongs 0.65%; to `O=C(Nc1ncccc1O)c1ccc(C(=O)c2ccccc2)cc1`, 7.52% (active); to `COc1ccc2c(C(C)c3ccc(N)cc3)cn(C)c2c1` (centres undefined), -0.33%.
To `COCCN(CCOC)S(=O)(=O)c1ccc(C(=O)Nc2nc3c(s2)CCc2ccccc2-3)cc1` belongs -3.08%; to `CC(OC(=O)Cc1ccc(F)cc1)C(=O)N1CCc2ccccc21` (centres undefined), -0.21%.
To `CCOc1ccc(C2c3[nH]c4ccccc4c3CCN2Cc2cn(CC)nc2C)cc1` (centres undefined) belongs 6.76% (active).
As for `COc1ccc(C(=O)NCCSc2ccccc2C)cc1`, the activation is 5.88% (active).
To `O=C(CC1SCCNC1=O)Nc1ccc(Cl)cc1` (centres undefined) belongs 1.04%; to `Cc1ccc(CN2CCN(Cc3ccccc3-c3ccco3)CC2CCO)o1` (centres undefined), -0.79%.
To `O=C(N[C@H](Cc1ccccc1)C(=O)N1CCCN(Cc2cccs2)CC1)[C@H]1O[C@@H](n2ccc(=O)[nH]c2=O)[C@H](O)[C@@H]1O` belongs -1.83%.
To `COc1ccc2cc(C(=O)C3CCCN(C(=O)c4sc(C)nc4C)C3)ccc2c1` (centres undefined) belongs -2.25%; to `Cc1c(C=O)c2ccccc2n1CCOc1ccccc1`, -3.86%.
As for `O=C(NC1CCCCN(Cc2cccc(C(F)(F)F)c2)C1=O)c1ccccc1I` (centres undefined), the activation was -2.6%.
To `O=C(NCc1ccco1)C1CCCN1S(=O)(=O)c1ccccc1C(F)(F)F` (centres undefined) belongs -2.37%.
To `O=C(NNC(=O)c1ccccc1O)c1ccccc1O` belongs 5.92% (active).
To `Cc1ccnc(NC(=O)c2ccoc2C)c1` belongs 7.44% (active).
For `CN(C(=O)COc1ncnc2c1cnn2-c1ccccc1)C1CCCCC1`, the activation was -0.54%.
To `CN(C)CCNC(=O)c1ccc(-c2cn3c(-c4ccc(Oc5ccccc5)cc4)cnc3cn2)cc1` belongs -0.28%; to `Cc1cc(C)n2ncc(C(=O)Nc3ccc4c(c3)OCCO4)c2n1`, -0.67%.
To `COCC(C)NC(=O)c1ccc(Cl)c(Cl)c1` (centres undefined) belongs -2.09%; to `COc1ccc(/C=N/Nc2ncnc3sc4c(c23)CCCC4)cc1O`, 2.31%.
Regarding `CCc1ccc2[nH]c(=O)c(Cc3ccccc3)c(O)c2c1`, the activation was 0.62%.
To `CC(=O)Nc1cccc(-c2csc(Nc3cccc(C)n3)n2)c1` belongs 6.6% (active).
To `C/C(=N\OC(=O)c1ccccc1)c1c(C)nc2cc(C)ccn12` belongs -1.05%; to `COC(=O)[C@]12C[C@H](CC(=O)N3CCOCC3)C(=O)N(Cc3ccc(Cl)cc3Cl)C1=C[C@H](COCc1ccccc1)O[C@@H]2C`, -3.03%.
To `CCN(CC)C(=O)CC[C@H]1CC[C@]2(CCCN(Cc3ccc(Cl)cc3)C2)O1` belongs -0.52%; to `Cn1cnc(C(F)(F)F)c1-c1ccc([N+](=O)[O-])cc1`, -1.54%.
For the compound `COc1cccc(-c2cc(CNC(=O)[C@@H](Cc3ccccc3)NC(=O)[C@H]3O[C@@H](n4cnc(C(N)=O)n4)[C@H](O)[C@@H]3O)no2)c1`, the activation was -1.75%.
Take `CCC(=O)N(Cc1cc2ccccc2[nH]c1=O)c1ccc(OC)cc1`: the activation was -1.6%.
On to `NS(=O)(=O)c1cc(C(=O)NCCOc2ccccc2)c(Cl)cc1Cl`, for which the activation was -2.95%.
To `CC(C)CC(=O)N/C(N)=N/c1nc2ccccc2s1` belongs 8.5% (active); to `Cc1cc(NS(=O)(=O)c2ccc(NC(=O)CSc3nnc(SCc4ccc(F)cc4)s3)cc2)nc(C)n1`, 0.88%.
To `Cc1cccc(C)c1NC(=O)COC(=O)c1c(C)nn(-c2ccccc2)c1C` belongs -1.2%; to `CCc1ccccc1NC(=O)NCCN1CCCCC1`, -0.86%; to `O=C(Nc1ccc2c(c1)OCCO2)C1c2ccccc2OCC(=O)N1Cc1ccccn1` (centres undefined), 2.69%.
As to `O=C(Nn1c(-c2ccc(Cl)cc2)nc2ccccc2c1=O)c1cccnc1Cl`, the activation was 0.57%.
For the compound `CC(=O)N1C[C@@H](CO)[C@@H](N(C)C(=O)C(C)(C)C)C[C@H]1c1ccccc1Br`, the activation is -0.9%.
With `CCOC(=O)[C@@]12CN(C(=O)OC(C)(C)C)CC=C1N(Cc1ccc(OC)cc1)C(=O)[C@H]2CC(=O)NCc1ccc(OC)c(OC)c1`, the activation is -1.83%.
To `CCOc1cccc(C(=O)Nc2cnn(Cc3ccccc3)c2)c1` belongs -0.69%.
To `CCC(=O)c1cn(CCOc2ccccc2OC)c2ccccc12` belongs -2.5%; to `CC(C)c1ccc(Nc2nnc(SCC(=O)c3nnc(-c4ccccc4)o3)s2)cc1`, 6.6% (active).
Regarding `Cc1nc(N)sc1-c1ccccc1`, the activation is 1.84%.
To `O=c1[nH]c(CCl)nc2cc(-c3ccc(Cl)cc3)sc12` belongs 7.46% (active).
`COC(=O)C1=C(C)N(Cc2ccccc2C(F)(F)F)C(=NCc2ccc(OC)cc2)NC1c1cccc(C(F)(F)F)c1` (centres undefined): the activation is 0.01%.
Turning to `O=C1C(=O)N(Cc2ccc(-c3ccsc3)cc2)c2ccc(OC(F)(F)F)cc21`, the activation was 1.15%.
To `C[C@H]1[C@H](NC(=O)c2cccc(N(C)C)c2)CC[C@@]23CCCN2C(=O)CCC[C@@H]13` belongs -1.72%; to `Cc1cc(C(=O)NN=C/C=C/c2ccco2)n[nH]1`, -0.38%.
To `Cc1ccc(C)c(NC(=O)CCS(=O)(=O)c2ccccc2)c1` belongs -3.65%.
To `Cc1ccc(-n2cc3ccc([N+](=O)[O-])cc3n2)cc1` belongs 9.08% (active); to `CC1(C)N=C(N)NC(Nc2ccc(Cl)cc2)=N1`, 0.62%.
For the compound `Cc1ccc(O)c(NC(=O)c2cc(-c3ccco3)on2)c1`, the activation was 0.32%.
For `Cc1cc(N2CCN(C(=O)OC(C)(C)C)C[C@H]2C)ccc1N1CCN(Cc2ccccc2)[C@H](C)C1`, the activation was 1.47%.
Consider `COc1ccc([C@H]2[C@H](C(C)=O)N3N=Cc4ccccc4C3C23C(=O)OC(C)(C)OC3=O)cc1` (some centres undefined), for which the activation is -0.72%.

For the origin of these results see PubChem BioAssay AID652067 (The Scripps Research Institute Molecular Screening Center, 2013).
